Experimental data from PubChem BioAssay.
Calls of active or inactive are those of the source.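 How the source made its calls, unless noted: active means inhibition of the reporter signal at or above 50%; inactive means inhibition below 50%.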

Legend:
[1] = inhibitors of TNFa-induced NFkB p65 translocation, primary screen, imaging, HUVEC, MLSMR starter and 10KST1 sets (AID 438;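 active means inhibition above 20% together with a positive visual image hit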;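 further: compound added about 3h40 before a 20 min TNFalpha stimulation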;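 on inhibition: signal is the nuclear over cytoplasmic p65 intensity ratio per well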); settings: HUVEC TNFa-induced p65 nuclear translocation; cell count: measured here: nuclei count (cytotoxicity indicator), at 2.08 µM; inhibition: at 2 µM, stronger effect = higher value, 0% TNFa-plus-vehicle, 100% no-TNFa wells
[2] = reduction of polyQ htt aggregates in cells – imaging, exon1htt(103Q)mCFP cells, high-content imaging, primary screen (AID 483;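 active means visual image review flags a hit and inhibition of aggregation exceeds 20%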;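 further: compound exposure lasted 3 days before fixation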;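 on nuclei count: percent of the per-plate median nuclei count of sample wells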); settings: exon1htt(103Q)mCFP cell line, aggregate imaging, at 2 µM; inhibition of aggregation: stronger effect = higher value; nuclei count: measured here: cell count, toxicity
[3] = endothelial E-selectin expression blockers – imaging, HUVEC, immunofluorescence, MLSMR starter and 10KST1 sets, primary screen (AID 487;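 active means visually confirmed hit in the image check and inhibition above 20%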;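 on inhibition: signal is fraction of cell area covered by stained E-selectin grains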;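 on nuclei count: 100% = median nuclei count of all wells on the same plate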); settings: HUVEC TNFalpha-induced E-selectin immunofluorescence imaging, at 2 µM; inhibition: stronger effect = higher value; nuclei count: measured here: cell number, toxicity
[4] = molecular target: Voltage-gated potassium channel subunit beta-2 (Rattus norvegicus) (UniProt P62483); assay: inhibitors of rat Kvbeta2 reductase activity – biochemical, NADPH fluorescence, primary screen (AID 622;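 active means fluorescence slope higher than the sample average by over 3 SD, cut at about -0.22 in these data, passing the limit was not always enough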;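 further: slope of raw intensity against log time taken from 70 to 1610 s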); settings: recombinant KvBeta, 4-cyanobenzaldehyde reduction, at 10 µM, stronger effect = higher value
Chain of Voltage-gated potassium channel subunit beta-2 (Rattus norvegicus) (P62483 whole entry, looked up): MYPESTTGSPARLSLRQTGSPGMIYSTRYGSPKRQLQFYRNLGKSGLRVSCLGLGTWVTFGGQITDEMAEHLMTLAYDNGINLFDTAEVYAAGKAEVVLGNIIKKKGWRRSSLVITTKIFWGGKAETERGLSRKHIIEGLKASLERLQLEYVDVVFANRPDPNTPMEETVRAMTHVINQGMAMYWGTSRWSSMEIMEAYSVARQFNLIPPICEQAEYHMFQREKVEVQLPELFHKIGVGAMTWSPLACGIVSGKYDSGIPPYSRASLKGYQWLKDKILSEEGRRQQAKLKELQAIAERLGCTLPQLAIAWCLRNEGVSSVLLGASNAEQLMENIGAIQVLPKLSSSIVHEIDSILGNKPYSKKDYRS

[5] = molecular target: Voltage-gated potassium channel subunit beta-2 (Rattus norvegicus) (UniProt P62483); assay: enhancers of rat Kvbeta2 NADPH turnover – biochemical, NADPH fluorescence, primary screen (AID 623;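 active means NADPH fluorescence slope more negative than the mean of all samples by about 3 SD, 99.7% confidence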;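 further: fluorescence intensity change per second fitted from 20 to 320 s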); settings: Recombinant KvBeta, NADPH fluorescence decrease slope, 10 min; at 10 µM; stronger effect = lower value
[6] = molecular target: Alpha-2C adrenergic receptor (Homo sapiens) (UniProt P18825); assay: compounds altering alpha2C-coupled GIRK flux – cell-based, HEK293 alpha2C/GIRK1/2, thallium flux, primary screen (AID 624;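 active means fluorescence slope after compound addition differing from the mean of all screened samples at 99.7% confidence, in either direction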;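 further: slope of fluorescence ratio to pre-addition baseline per second over 15 to 24 s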); settings: thallium flux BTC fluorescence, at 10 µM, actives lie on both sides
Chain of Alpha-2C adrenergic receptor (Homo sapiens) (P18825 whole entry, looked up): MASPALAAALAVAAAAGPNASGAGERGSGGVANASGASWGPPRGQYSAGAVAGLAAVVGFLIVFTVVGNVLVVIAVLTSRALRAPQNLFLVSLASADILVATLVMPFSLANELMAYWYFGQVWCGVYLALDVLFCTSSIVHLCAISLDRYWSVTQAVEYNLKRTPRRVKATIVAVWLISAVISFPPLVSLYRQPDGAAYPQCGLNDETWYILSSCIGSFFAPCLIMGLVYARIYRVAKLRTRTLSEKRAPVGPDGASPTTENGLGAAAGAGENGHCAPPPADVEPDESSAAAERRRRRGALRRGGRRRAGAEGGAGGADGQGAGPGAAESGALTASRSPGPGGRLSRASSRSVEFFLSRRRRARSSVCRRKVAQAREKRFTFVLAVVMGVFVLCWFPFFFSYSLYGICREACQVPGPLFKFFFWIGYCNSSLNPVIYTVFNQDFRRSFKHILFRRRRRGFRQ

[7] = blockers of RIG-like receptor reporter activation – cell-based, Sendai virus stimulus, luciferase, 10K MLSCN set, TLR/RLR signaling modifier project, primary screen (AID 602276;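 active means inhibition at or above 50% at 10 µM; inactive means inhibition below 50%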;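 further: firefly luciferase from ISG56 promoter only with Renilla not read in this screen; 0% = Sendai virus plus DMSO and 100% = medium plus DMSO without virus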); settings: HEK293 RL24 IRF3 luciferase reporter, at 10 µM, stronger effect = higher value
[8] = TLR3 IRF3 reporter activation blockers – cell-based, poly I:C stimulus, luciferase, 10K MLSCN set, primary screen (AID 602277); settings: HEK293-TLR3 RL24 IRF3 luciferase reporter, at 10 µM, stronger effect = higher value

| Compound | cell count [1] | inhibition [1] | inhibition of aggregation [2] | nuclei count [2] | inhibition [3] | nuclei count [3] | fluorescence slope [4] | NADPH fluorescence slope [5] | slope [6] | inhibition [7] | inhibition [8] |
| --- | --- | --- | --- | --- | --- | --- | --- | --- | --- | --- | --- |
| CCOC(=O)c1ccc(NS(=O)C23CC4CC(CC(C4)C2)C3)cc1 (centres undefined) | 406 | -1.1% (inactive) | -7.1% (inactive) | 111% | -53.8% (inactive) | 134% | -0.458 (inactive) | -9e-06 (inactive) | 0.00476 (inactive) | -1.97% (inactive) | 6.33% (inactive) |
| Fc1ccc(-c2nnc3ccc(N4CCCC4)nn23)cc1 | 662 | 0.5% (inactive) | -1% (inactive) | 97.7% | -61.6% (inactive) | 120% | -0.56 (inactive) | 2e-05 (inactive) | 0.00653 (inactive) | 3.21% (inactive) | -61.2% (inactive) |
| O=C(Nc1ccc(F)cc1)NC1CCN(Cc2nnnn2Cc2ccco2)CC1 | 849 | 0% (inactive) | -19.5% (inactive) | 94.3% | -2.9% (inactive) | 113% | -0.501 (inactive) | -4.4e-05 (inactive) | 0.00571 (inactive) | -9.98% (inactive) | 0.354% (inactive) |
| O=C(O)c1[nH]c2ccc(Cl)cc2c1CC(=O)N1CCN(C(=O)c2ccco2)CC1 | 374 | -0.5% (inactive) | -8.5% (inactive) | 99.6% | -73.3% (inactive) | 103% | -0.401 (inactive) | -3.1e-05 (inactive) | 0.003 (inactive) | 7.71% (inactive) | 0.844% (inactive) |
| O=C(Cn1cnc2c(cnn2-c2ccc(F)cc2)c1=O)N1CCN(c2ccccc2)CC1 | 341 | -6% (inactive) | -0.4% (inactive) | 90.7% | -79.8% (inactive) | 108% | -0.506 (inactive) | -2.6e-06 (inactive) | 0.00638 (inactive) | 4.22% (inactive) | 8.47% (inactive) |
| O=C(O)CSC1CC(=O)N(c2ccc(Cl)c(Cl)c2)C1=O (centres undefined) | 754 | -2.8% (inactive) | 11.7% (inactive) | 88.4% | 4.8% (inactive) | 114% | -0.304 (inactive) | -5.1e-05 (inactive) | 0.00566 (inactive) | 3.92% (inactive) | 8.23% (inactive) |
| Cc1c(NC(=O)c2ccc(COc3ccc4ccccc4c3)o2)c(=O)n(-c2ccccc2)n1C | 417 | 2.2% (inactive) | 1.1% (inactive) | 101% | -55.3% (inactive) | 109% | -0.598 (inactive) | -2.6e-05 (inactive) | 0.0029 (inactive) | -13.4% (inactive) | -61.2% (inactive) |
| CC1=NC(Nc2nc(C)c3ccccc3n2)=NC(C)(C)C1 | 391 | 1.5% (inactive) | -1.8% (inactive) | 94% | -13% (inactive) | 111% | -0.462 (inactive) | 6.6e-05 (inactive) | 0.00711 (inactive) | 3.86% (inactive) | 1.48% (inactive) |
| Cc1ccc(S(=O)(=O)NCCSc2nnnn2-c2ccc(C(N)=O)cc2)cc1 | 650 | -2.6% (inactive) | 2.1% (inactive) | 115% | -14.3% (inactive) | 111% | -0.564 (inactive) | 4.8e-06 (inactive) | 0.00721 (inactive) | -0.501% (inactive) | 12.6% (inactive) |
| CCCCn1c(CN(C)Cc2ccccc2)nc2c1c(=O)n(C)c(=O)n2C | 227 | -6.1% (inactive) | 13.2% (inactive) | 57% | 16.4% (inactive) | 103% | -0.605 (inactive) | -6.4e-05 (inactive) | 0.00658 (inactive) | -18.7% (inactive) | -58.3% (inactive) |
| Cc1cc(C)c(OCC(=O)Nc2cccc(O)c2)cc1C | 252 | -14.9% (inactive) | 46.4% (active) | 40.4% | -20.3% (inactive) | 102% | -0.44 (inactive) | -8.2e-06 (inactive) | 0.0065 (inactive) | 16.6% (inactive) | 11.6% (inactive) |
| Cc1ccc(C)c(N2CCN(CCCNC(=O)Cn3cc4c(n3)CCC(C)C4)CC2)c1 (centres undefined) | 554 | 9.9% (inactive) | -8.9% (inactive) | 90.9% | 29.9% (inactive) | 106% | -0.574 (inactive) | -2.4e-05 (inactive) | 0.00559 (inactive) | 13.6% (inactive) | 41% (inactive) |
| COc1cc(OC)c(OC)cc1CN(C)CCc1ccccn1 | 756 | -17% (inactive) | -20.8% (inactive) | 115% | -114% (inactive) | 109% | -0.356 (inactive) | -7.4e-05 (inactive) | 0.00545 (inactive) | 13.6% (inactive) | 37.3% (inactive) |
| Cn1cnc2c(N3CCCCC3)nccc21 | 720 | -31% (inactive) | 0.5% (inactive) | 97.8% | -88.5% (inactive) | 122% | -0.417 (inactive) | -0.000121 (inactive) | 0.00681 (inactive) | 7.97% (inactive) | 22.8% (inactive) |
